A selection: hits, their analogues and other compounds. The true share with any hit is near 19%.
IL-1B inflam inh = inflammasome signaling inhibition, IL-1 beta readout; THP-1 LPS/ATP IL-1B secretion, AlphaLISA, 16 h; stronger effect = lower value; AID 743279; 360,000 compounds, 4.7% hits; activity change, % at 57.5 µM; in the data active = activity change below about -50%; inconclusive = mostly about -30% to -49%
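Secreted IL-1B measured by AlphaLISA bead assay after 16 h compound exposure of THP-1 cells; compounds (final up to 57.5 uM) added 1 h before LPS (250 ng/mL) and ATP (1.25 mM) stimulation; lower signal means less secretion.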
DT40 TDP1 CPT = growth inhibition of DT40 Tdp1-/-;hTDP1 cells with camptothecin (screen for TDP1 inhibitors); Potency, µM (series often up to 46.2 µM), usual class: inhibitors; chicken DT40 Tdp1-/-;hTDP1 cells + 20 nM CPT, ATP luminescence, 48 h; AID 686979; 420,000 compounds, 12% hits; also: nearly all actives have a fitted effect of over 55% in size
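Chicken DT40 Tdp1-/- cells stably complemented with human TDP1 were seeded at 400 cells/well in medium containing 20 nM camptothecin, exposed to pin-transferred compounds, and grown at 37 °C for at least 48 hr. Viability was read as ATP luminescence.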
TDP1 cell noCPT = qHTS for Inhibitors of human tyrosyl-DNA phosphodiesterase 1 (TDP1): qHTS in cells in absence of CPT | AID 686978, 2013 | DT40 Tdp1-/- hTDP1 cells, no CPT, ATP luminescence, 48 h | Potency, µM (top dose mostly 46.2 µM), actives largely listed as inhibitors | 420,000 compounds, 15% hits; also: nearly all actives have a fitted effect of over 55% in size
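Camptothecin absent (DMSO only). Human TDP1-complemented DT40 knockout cells, 400 cells/well, 37 °C for minimum 48 hr; ATP measured via CellTiter-Glo, 30 min dark incubation, luminescence.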
SW480 rerep = DNA re-replication induction in SW480 cells; 340,000 compounds, 1.8% hits; Potency, µM (series often up to 46.1 µM), hits mostly activators; SW480 DNA re-replication, Hoechst DNA content imaging, 48 h; also: nearly all actives have a fitted effect of over 55% in size
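SW480 cells exposed to compounds for 48 hr at 37 C, 5% CO2, then Hoechst-stained 40 min. Nuclear DNA content imaged by fluorescence scanning (405 nm excitation, 500-530 nm emission); re-replication scored as increased high-intensity nuclei.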
Chronic BCR inh = chronic active BCR signaling inhibition; Potency, µM (series often up to 46.1 µM), usual class: inhibitors; AID 493014; ABC-DLBCL IkBa-CBG/CBR reporter, luminescence ratio, 4 h; 340,000 compounds, 0.05% hits; active = well fitted inhibition curve with a large enough effect in the signal ratio, with a control signal flat, not every such curve was filed as active; inconclusive = small, poorly fitted or top-dose-only effect, or effect the other way, or a change in a side signal; the % refers to the signal ratio
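Compounds up to 46 uM were incubated four hours with TMD8 cells whose green CBG68 luciferase is fused to IkappaBalpha; red CBR luminescence normalised the signal, and concentration-effect curves were fitted to fusion, red and ratio data.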
MCF10A rerep = induces DNA re-replication in MCF 10a normal breast cells; MCF 10A DNA re-replication, Hoechst nuclear intensity, 48 h; Potency, µM (series often up to 46.1 µM), most hits filed as activators; 350,000 compounds, 2.9% hits; also: nearly all actives have a fitted effect of over 50% in size
Large screens that a line does not name were inactive. Unless noted, calls follow the shape of the dose curve; as a rule, active = well fitted curve in the direction sought with a large enough effect; inconclusive = small, poorly fitted or top-dose-only effect, or another doubt; inactive = no such curve, though single readings can be large; an effect the other way counts as inactive or inconclusive.

O=C(NCc1ccc(F)cc1)c1cc(C2CCCCN2C(=O)c2ccc3c(c2)CCO3)on1 (stereo unspecified)	DT40 TDP1 CPT 18.4µM, TDP1 cell noCPT 18.4µM (no result: SW480 rerep, Chronic BCR inh, MCF10A rerep)
CC(=O)Nc1ccc(S(=O)(=O)Nc2cccc3cccnc23)cc1	Chronic BCR inh inconclusive
O=C(Nc1nc(-c2ccccn2)cs1)c1cccc(S(=O)(=O)N2CCOCC2)c1	DT40 TDP1 CPT 4.11µM, TDP1 cell noCPT 2.91µM
O=C(Cc1n[nH]c(=O)c2ccccc12)OCC(=O)c1ccc(OC(F)F)cc1OC(F)F	MCF10A rerep inconclusive
CCC(C)(C)n1nnnc1C(c1ccc(C)cc1)N1CCCC1 (stereo unspecified)	SW480 rerep 23µM, MCF10A rerep inconclusive
O=C(COc1coc(CN2CCN(c3cccc(Cl)c3)CC2)cc1=O)NC1CCCC1	DT40 TDP1 CPT inconclusive, TDP1 cell noCPT 15µM
COc1ccc(C(=O)CCC(=O)N2CCN(c3ccc(C)cc3)C(C)C2)cc1 (stereo unspecified)	IL-1B inflam inh inconclusive, DT40 TDP1 CPT inconclusive, TDP1 cell noCPT 23µM
CC(=O)c1ccc(N(C(=O)CNC(=O)c2ccco2)C(C(=O)NC2CCCC2)c2ccncc2)cc1 (stereo unspecified)	none
CCNc1nc2c(c(=O)n(C)c(=O)n2C)n1Cc1ccc(F)cc1	DT40 TDP1 CPT 2.06µM, TDP1 cell noCPT 1.03µM, Chronic BCR inh inconclusive (no result: IL-1B inflam inh, SW480 rerep, MCF10A rerep)
CC(=O)Nc1ccc(-c2ccnc3c2CC(C(=O)NCC2CCOCC2)O3)cc1 (stereo unspecified)	DT40 TDP1 CPT 4.6µM, TDP1 cell noCPT 4.1µM (no result: SW480 rerep, Chronic BCR inh, MCF10A rerep)
COc1ccc2oc(-c3ccc(C)c(NC(=O)c4ccc(-c5ccccc5[N+](=O)[O-])o4)c3)nc2c1	DT40 TDP1 CPT 18µM, TDP1 cell noCPT 9.2µM (no result: IL-1B inflam inh, SW480 rerep, Chronic BCR inh, MCF10A rerep)
COc1cccc(OCCn2cc(C(C)=O)c3ccccc32)c1	DT40 TDP1 CPT 12µM, TDP1 cell noCPT 18µM, Chronic BCR inh inconclusive
CCCCOc1ccc(N(CC(=O)NC2CCCCC2)C(=O)c2snc(C(N)=O)c2N)cc1	DT40 TDP1 CPT inconclusive, TDP1 cell noCPT 16µM, MCF10A rerep inconclusive
COc1ccc(C(C)(C)NC(=O)C2CCC(=O)N(CCCN3CCCC3=O)C2)cc1 (stereo unspecified)	none
O=C(N/N=C/c1cccc(OCc2ccccc2)c1)c1ccc(Br)cc1	DT40 TDP1 CPT inconclusive, TDP1 cell noCPT 18.4µM
O=C(CC(C(=O)O)c1cccc(Br)c1)c1ccc(Cl)cc1 (stereo unspecified)	none
OC(c1cccnc1)c1nc(/C=C/c2ccc(C(F)(F)F)cc2)cs1 (stereo unspecified)	DT40 TDP1 CPT 21µM, TDP1 cell noCPT 2.6µM (no result: SW480 rerep, Chronic BCR inh, MCF10A rerep)
Cc1cc(C)cc(OCc2cc(=O)n3c4c(sc3n2)CCCC4)c1	none (no result: IL-1B inflam inh, SW480 rerep, Chronic BCR inh, MCF10A rerep)
Clc1ccccc1-c1nnc2sc(-c3ccncc3)nn12	DT40 TDP1 CPT inconclusive, Chronic BCR inh inconclusive
CC(Oc1cccc(Cl)c1)C(=O)N(C)CC(=O)Nc1ccc(N2CCOCC2)cc1 (stereo unspecified)	DT40 TDP1 CPT 13µM, TDP1 cell noCPT 16.4µM
COc1cccc(Cn2c(C(C)n3c(-c4cnccn4)nc4ccccc43)nc3ccccc32)c1 (stereo unspecified)	IL-1B inflam inh inconclusive, DT40 TDP1 CPT inconclusive, TDP1 cell noCPT 20.6µM (no result: SW480 rerep, Chronic BCR inh, MCF10A rerep)
O=C(O)CCc1nc(-c2ccccc2)no1	Chronic BCR inh inconclusive
CCOCCCN(C(=O)c1snc(C(N)=O)c1N)C(C(=O)NC1CCCC1)c1ccc(OC)cc1 (stereo unspecified)	TDP1 cell noCPT inconclusive
Cc1cccc(OCCSc2nnc(-c3ccoc3C)n2C)c1	DT40 TDP1 CPT 23µM, TDP1 cell noCPT 21µM
C/C=C(\C)C(=O)NCCN1C2=NC[C@@H](C)N2C[C@H]1Cc1ccc(O)cc1	none
c1ccc(-c2ccc(-c3cnc4n3CCCCC4)cc2)cc1	IL-1B inflam inh inconclusive, DT40 TDP1 CPT inconclusive, TDP1 cell noCPT 18µM, Chronic BCR inh inconclusive, MCF10A rerep inconclusive
O=C(NCCC(F)(F)F)c1cccc2c(-c3ccc(F)c(F)c3)coc12	DT40 TDP1 CPT inconclusive, TDP1 cell noCPT inconclusive (no result: SW480 rerep, Chronic BCR inh, MCF10A rerep)
O=C(NC(Cc1ccccc1)C(=O)N1CCCCC1)c1ccccc1 (stereo unspecified)	none
O=C(CSc1nncs1)N1CCN(S(=O)(=O)c2ccccc2)CC1	none
Cc1noc(C)c1COc1ccc(C(=O)NNC(=O)c2ccccc2F)cc1	DT40 TDP1 CPT 2.3µM, TDP1 cell noCPT 1.5µM, SW480 rerep 12µM, Chronic BCR inh inconclusive
CCCC(=O)Nc1cccc(S(=O)(=O)N(C)c2ccccc2)c1	DT40 TDP1 CPT 16.4µM, TDP1 cell noCPT inconclusive (no result: SW480 rerep)
Fc1ccccc1CNCC1CCCO1 (stereo unspecified)	none
CCOc1cccc(-c2nnc3sc(-c4ccc(C)cc4)nn23)c1	none (no result: IL-1B inflam inh, DT40 TDP1 CPT, TDP1 cell noCPT, SW480 rerep, MCF10A rerep)

Bioassay records deposited in PubChem by National Center for Advancing Translational Sciences (NCATS).
